35 molecules from PubChem BioAssay (NCATS) can be followed below.

“And” between values parts separate entries of the source, which are not always exact repeats. Equal entries are not always repeated. Records with an inconclusive call do not appear. The source made the active and inactive calls. The call rests on the fitted dose curve.
Potency means the concentration at half of the fitted maximal effect.

The nature of this experiment: Primary qHTS to identify inhibitors of SARS-CoV-2 cell entry (AID 1645846). Further: nearly all actives have a fitted effect of over 45% in size. The conditions noted are these: SARS-CoV-2 pseudovirus cell entry assay, luminescence; activity change, negative = inhibition: at 57.1 µM (top of the series) unless noted; series mostly up to 57.1 µM. An excerpt: Assay Provider: Wei Zheng, Ph.D.
National Center for Advancing Translational Sciences, National Institute of Health, Rockville, MD.
SARS-CoV-2 spike protein, within the viral envelope, mediates viral attachment and infection of host cells. The SARS-CoV-2 spike protein specifically binds to the host receptor ACE2 (Angiotensin-converting enzyme 2). This interaction promotes endocytosis of the viral particle, additional events lead to viral-host cell membrane fusion and release of the viral contents, allowing viral replication.
While SARS-CoV-2 requires BSL-3 facilities for live virus work, pseudotyped partices (PP) that incorporate SARS-CoV-2 spike proteins without replication elements could facilitate studies on viral entry mechanisms in a BSL-2 setting. This PP cell entry assay could also enable screening of small molecule compound libraries in BSL-2 setting to identify inhibitors of SARS-CoV-2 cell entry.
PROTOCOL TABLE (format as described by Inglese J, Shamu CE and Guy RK. 2007)
SEQUENCE No. (e.g., 1, 2, 3, etc.); […] (e.g., Cells, Incubation, Reagent, etc.); VALUE and DESCRIPTION.
1. Cells. Seed 1500 HEK293-ACE2 cells (Expi293F with stable expression of human ACE2) in 2 uL/well media (DMEM, 10% FBS, 1x L-glutamine, 1x Pen/Strep, 1 ug/ml puromycin) in white 1536-well assay plates (Greiner #782073).
2. Incubation. Incubate at 37C with 5% CO2 overnight (~16 h).
3. Compounds. Dispense 23 nL/well compounds in DMSO via pin transfer.
4. Incubation. Incubate for 1 hr at 37C 5% CO2.
5. Reagent. Dispense 2 uL/well of SARS-CoV-2-S pseudotyped particles. [a] PPs are produced with murine leukemia virus pseudotyping. [b] SARS-CoV-2-S is Wuhan-Hu-1 sequence (BEI #NR-52420) with C-terminal 19 amino acid truncation.
6. Centrifuge. […]
7. Incubation. Incubate at for 48 hr at 37C 5% CO2
8. Centrifuge. Remove supernatant with gentle centrifugation using a Blue Washer (BlueCat Bio).
9. Reagent. Dispense 4 uL/well of Bright-Glo Luciferase detection reagent (Promega #E2620).
10. Incubation. Incubate for 5 min at room temperature.
11. Detection. Read luminescence signal (Viewlux plate reader, PerkinElmer). Data was normalized with wells containing SARS-CoV-2-S PP as 100%, and wells containing bald PP (no fusion protein) as 0%.
Turning to `Cc1c(Cl)c(=O)oc2cc(OP(=O)(OCCCl)OCCCl)ccc12`, the molecule was called inactive.
For `COc1ccc(-c2nc3ccc(C4=NNC(=O)CC4C)cc3[nH]2)cc1` (stereo not given), the activity change, negative = inhibition is -33%.
Regarding `CC(Cc1ccccc1)NCc1ccccc1Cl` (stereo not given), the activity change, negative = inhibition was -7.69%.
Consider `CCCCOc1ccc(CC(=O)NO)cc1`, for which the activity change, negative = inhibition is -20.4% and -25.7%.
`C[C@H](O)C(=O)Nc1c(I)c(C(=O)NC(CO)CO)c(I)c(C(=O)NC(CO)CO)c1I`: the activity change, negative = inhibition is 4.46%.
With `COc1cccc2c1C(=O)c1c(O)c3c(c(O)c1C2=O)C[C@@](O)(C(C)=O)C[C@@H]3O[C@H]1C[C@H](N)[C@H](O)[C@H](C)O1`, the activity change, negative = inhibition is -92.1% and -98%.
`C[C@]12CC[C@H](O)CC1=CC[C@@H]1[C@@H]2CC[C@]2(C)C(=O)CC[C@@H]12`: the Potency entry was “inactive”.
Consider `CC(C)OC(=O)C(C(=O)OC(C)C)=C1SC=CS1`, for which the molecule was called inactive and the activity change, negative = inhibition was -9.44%.
With `COc1ccccc1N1CCN(CC(O)COc2cccc3ccccc23)CC1` (stereo not given), the activity change, negative = inhibition was -24.9% and -27.1%.
The same measure, in the same setting: the figure for `CN(C)CCOC(c1ccccc1)c1ccc(Br)cc1` (stereo not given) is -67.2%; for `O=C(CCCCCCCCC#CI)Oc1ccccc1` it is 1.58%; for `CCCNC(C)(C)COC(=O)c1ccccc1` it is 3.38%.
On the same count and under the same terms, the figure for `Cc1ccc(C(=O)Nc2ccc(S(=O)(=O)O)c3cc(S(=O)(=O)O)cc(S(=O)(=O)O)c23)cc1NC(=O)c1cccc(NC(=O)Nc2cccc(C(=O)Nc3cc(C(=O)Nc4ccc(S(=O)(=O)O)c5cc(S(=O)(=O)O)cc(S(=O)(=O)O)c45)ccc3C)c2)c1` is -17.2% [at 27.1 µM].
Turning to `OC[C@H]1O[C@@H](O[C@@H]2[C@@H](CO)O[C@](O)(CO)[C@H]2O)[C@H](O)[C@@H](O)[C@H]1O`, the activity change, negative = inhibition was -4.13% and the call was inactive.
With `CC(=O)OCC1=C(C(=O)O)N2C(=O)[C@@H](NC(=O)CSc3ccncc3)[C@H]2SC1`, the call was inactive.
With `CC(=O)OC[C@H]1O[C@@](COC(C)=O)(O[C@H]2O[C@H](COC(C)=O)[C@@H](OC(C)=O)[C@H](OC(C)=O)[C@H]2OC(C)=O)[C@@H](OC(C)=O)[C@@H]1OC(C)=O`, the activity change, negative = inhibition is -0.185%.
Turning to `C[C@H](CCC(=O)O)[C@H]1CC[C@H]2[C@@H]3C(=O)C[C@@H]4CC(=O)CC[C@]4(C)[C@H]3CC(=O)[C@]12C`, the molecule was classed as inactive.
Still for that read-out and setting: the entry for `CCCCC1(COC(=O)CCC(=O)O)C(=O)N(c2ccccc2)N(c2ccccc2)C1=O` is “inactive”.
Turning to `O=c1[nH]c(=O)n([C@H]2C[C@H](O)[C@@H](CO)O2)cc1C(F)(F)F`, the activity change, negative = inhibition was -93.8%.
For `NS(=O)(=O)c1cc2c(cc1Cl)NC(C1CC3C=CC1C3)NS2(=O)=O` (stereo not given), the molecule was called inactive.
With `CN1CCC(=C2c3ccccc3CCc3sccc32)CC1`, the Potency was 14.1 µM (active).
For the molecule `CNC(=O)c1c(I)c(NC(=O)CCCCC(=O)Nc2c(I)c(C(=O)O)c(I)c(C(=O)NC)c2I)c(I)c(C(=O)O)c1I`, the outcome was inactive.
Turning to `CCCCCCCCCCCCOCCOCCOCCOCCOCCOCCOCCOCCOCCO`, the Potency is 11.2 µM (active).
Take `C#CCN(C)Cc1ccccc1`: the result was inactive.
For `CCOC(=O)OC(C)OC1=C(C(=O)Nc2ccccn2)N(C)S(=O)(=O)c2ccccc21` (stereo not given), the result was inactive.
Consider `NC(=O)c1ncn([C@@H]2O[C@H](CO)[C@@H](O)[C@H]2O)c1N`, for which the outcome was inactive and the activity change, negative = inhibition is -18.5%.
Take `NC(=O)CC[C@@H](N)C(=O)O`: the activity change, negative = inhibition is -8.52%.
In the case of `O=C(O)c1cccc(-c2noc(-c3ccccc3F)n2)c1`, the activity change, negative = inhibition is -78% and the call was inactive.
As to `CN(C(=O)c1c(O)c2ccccc2n(C)c1=O)c1ccccc1`, the activity change, negative = inhibition is -55.9%.
`CNC[C@H](O)c1ccc(O)c(O)c1`: the Potency entry is “inactive”.
For the molecule `C/C=C/C(=O)N(CC)c1ccccc1C`, the molecule was classed as inactive and the activity change, negative = inhibition was -9.15%.
Take `O=C(O)c1nn(Cc2ccc(Cl)cc2Cl)c2ccccc12`: the activity change, negative = inhibition was -33.8%.
The same measure, in the same setting: the figure for `Oc1ccc([C@H]2CNCc3c2ccc(O)c3O)cc1O` is 1.13%.
With `Cc1[nH]c(=O)c(C#N)cc1-c1ccc2nccn2c1`, the call was inactive.
Take `COc1ccc(CCN2CCC(Nc3nc4ccccc4n3Cc3ccc(F)cc3)CC2)cc1`: the Potency was 10 µM (active).
